In PubChem BioAssay one finds composite z-score, composite Z-score and z-score data, which are given here for seven molecules.

Activity calls are given as the source filed them.

Test [1] has as its target Albumin (Bos taurus) (UniProt P02769). Put plainly: bovine serum albumin binders on microarray, profiling panel, artefact control for SMM control protein annotation, biochemical, small-molecule microarray, Alexa647 label, 635/667 nm fluorescence (AID 1118).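 Note: score merges 667 nm emission intensity and signal-to-noise per printed compound spot.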 The note with it: BSA-A647 binding, fluorescence 635 nm, higher = more signal.
A short description of test [2]: small-molecule microarray binders of probe aXIP, primary screen, biochemical, NeuroSMM set, 635/667 nm fluorescence (AID 1119).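 Note: probe is the protein aXip251-270 applied at 1 µg/mL to compound-printed slides; binding of probe to printed compounds measured as 667 nm fluorescence plus signal to noise.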 Conditions: higher = more signal, called active from +8 up or from −8 down.
A short description of test [3]: small-molecule binders of probe aNOTCH3, primary screen, biochemical, small-molecule microarray, 635/667 nm fluorescence (AID 1120).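 Note: probe is a biotin-tagged antibody raised against NOTCH3 rather than NOTCH3 protein; score merges spot fluorescence near 667 nm with spot signal to noise.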 The note with it: higher = more signal.
Test [4] in a line: small-molecule binders of probe aNOTCH2, primary screen, biochemical, small-molecule microarray, 635/667 nm fluorescence (AID 1121).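 Note: score merges feature fluorescence read at 667 nm with its signal to noise.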 Conditions: higher = more signal.
Test [5] concerns the target Carbonic anhydrase 2 (Homo sapiens) (UniProt P00918). Put plainly: CAII small-molecule binders, profiling panel, biochemical, small-molecule microarray, Alexa647-labelled CAII (AID 1122). The note with it: CAII-A647 binding fluorescence, higher = more signal.
Test [6] in a line: COS7 lysate on small-molecule microarray, probe aHis, 635 nm (AID 1123).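 Note: z-score combines 667nm fluorescence intensity with signal-to-noise per printed compound spot.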 The note with it: COS7 cell lysate, fluorescence, higher = more signal.
Test [7] in a line: compound binding in COS7 lysate, probe aLAP1, primary screen, cell lysate, small-molecule microarray (AID 1124).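 Note: lysate comes from COS7 cells expressing LAP1 and is applied at 0.3 µg/mL; score merges spot fluorescence near 667 nm with signal-to-noise over triplicate slides.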 The note with it: probe aLAP1, fluorescence, higher = more signal.
The subject of test [8] is Sam68 (KHDRBS1). Put plainly: Sam68 small-molecule binders, primary screen, biochemical, small-molecule microarray, 635 nm fluorescence (AID 1125).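 Note: score merges 667 nm channel intensity with signal to noise over triplicate slides.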 Conditions: small-molecule microarray binding, higher = more signal.
Test [9] relates to Chordin-like protein 2 (CHRDL2). In words: CHRDL2 small-molecule binders, primary screen, biochemical, small-molecule microarray, 635 nm fluorescence (AID 1126).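 Note: printed compound slides probed with Chrdl2 protein at 4 µg/mL for 1 h at 4 C; score merges 667 nm emission intensity with signal to noise over three replicate slides.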 Conditions: small-molecule microarray binding, fluorescence 635 nm; higher = more signal.
Test [10] addresses Concanavalin-A (Canavalia ensiformis) (UniProt P02866). Put plainly: ConA small-molecule binders, primary screen, artefact control for SMM control protein annotation, biochemical, small-molecule microarray, Alexa647 label, 635 nm (AID 1127).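 Note: z combines 667 nm emission intensity with signal-to-noise across three replicate slides.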 The note with it: ConA-A647 binding fluorescence, higher = more signal.
Test [11] is described as follows: anti-His antibody binders, primary screen, artefact control for SMM control protein annotation, biochemical, small-molecule microarray, 635 nm fluorescence (AID 1128).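 Note: score merges feature fluorescence with signal-to-noise for each printed compound spot.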 Conditions: anti-His Alexa647 antibody binding, higher = more signal.
In test [12] the test system is Human papillomavirus type 1a E7 protein (residues 1-88). In words: HPV1a E7 small-molecule binders, primary screen, biochemical, small-molecule microarray, residues 1-88, 635 nm (AID 1129). Conditions: small-molecule microarray binding, fluorescence 635 nm; higher = more signal.
Test [13] addresses Focal adhesion kinase 1 (Homo sapiens) (UniProt Q05397). Put plainly: small-molecule microarray binders of FAK, primary screen, biochemical, 635/667 nm fluorescence, BSA, DTT (AID 1130).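 Note: composite of spot emission at 667 nm and signal to noise over triplicate slides.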 The note with it: PTK2 binding, 635 nm fluorescence, higher = more signal.
In test [14] the test system is Fibrinogen (Alexa647-labelled). Put plainly: fibrinogen binders on compound microarrays, profiling panel, artefact control for SMM control-protein annotation, biochemical, small-molecule microarray, 635/667 nm fluorescence (AID 1131).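 Note: z-score merges 667 nm fluorescence with per-spot signal-to-noise over triplicate slides.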 Conditions: fibrinogen-A647 binding fluorescence, higher = more signal.
The target of test [15] is Follistatin (Homo sapiens) (UniProt P19883). In words: follistatin binders on small-molecule microarrays, primary screen, biochemical, small-molecule microarray, 635/667 nm fluorescence (AID 1132). Conditions: FST binding, 635 nm fluorescence, higher = more signal.
Chain of Follistatin (Homo sapiens) (P19883 whole entry, looked up): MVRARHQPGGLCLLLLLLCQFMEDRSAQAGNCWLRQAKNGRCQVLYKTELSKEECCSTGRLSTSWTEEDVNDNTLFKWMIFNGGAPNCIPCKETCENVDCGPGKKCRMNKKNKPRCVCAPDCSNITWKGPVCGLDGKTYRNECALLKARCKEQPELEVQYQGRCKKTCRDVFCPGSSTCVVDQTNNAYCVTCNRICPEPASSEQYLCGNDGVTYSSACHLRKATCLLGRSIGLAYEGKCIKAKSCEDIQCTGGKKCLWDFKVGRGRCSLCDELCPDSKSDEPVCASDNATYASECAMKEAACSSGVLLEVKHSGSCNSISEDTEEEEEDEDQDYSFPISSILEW
Test [16] concerns the target Fibroblast growth factor 2 (Homo sapiens) (UniProt P09038). In words: FGF2 binders on small-molecule microarrays, primary screen, biochemical, small-molecule microarray, 635/667 nm fluorescence (AID 1133). Conditions: small-molecule microarray binding, FGF2, fluorescence 635/667; higher = more signal.
Test [17] can be described thus: mitochondrial membrane potential change in A549 cells, profiling panel, cell-based, JC-1 fluorescence, basal, 24 h, 100 nL (AID 1138).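 Note: A549 lung adenocarcinoma cells under basal conditions with no added stimulus; test concentration not given here.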 Conditions: higher = more signal.
In test [18] the test system is Lefty1. In words: Lefty1 binders on small-molecule microarrays, primary screen, biochemical, small-molecule microarray, 635/667 nm fluorescence (AID 1139). Conditions: small-molecule microarray binding, fluorescence 635/667; higher = more signal.
The subject of test [19] is wheat germ agglutinin (Triticum aestivum), Alexa647-labelled. Put plainly: wheat germ agglutinin binders on compound microarrays, profiling panel, artefact control for SMM control-protein annotation, biochemical, small-molecule microarray, 635/667 nm fluorescence (AID 1140).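 Note: score merges 667 nm feature emission with signal to noise over triplicate slides.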 The note with it: WGA-A647 binding, 635 nm fluorescence, higher = more signal.
For test [20], the target named is Luciferin 4-monooxygenase (Photinus pyralis) (UniProt P08659). In words: firefly luciferase enzyme inhibitors, primary screen, biochemical, luminescence, purified enzyme, 2006 set (AID 1141).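 Note: cell-free assay with purified firefly luciferase at 100 ng per well in PBS; test concentration not given here.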 The note with it: SteadyGlo luminescence, 30 min, higher = more signal, called active from +8 up or from −8 down.
Chain of Luciferin 4-monooxygenase (Photinus pyralis) (P08659 whole entry, looked up): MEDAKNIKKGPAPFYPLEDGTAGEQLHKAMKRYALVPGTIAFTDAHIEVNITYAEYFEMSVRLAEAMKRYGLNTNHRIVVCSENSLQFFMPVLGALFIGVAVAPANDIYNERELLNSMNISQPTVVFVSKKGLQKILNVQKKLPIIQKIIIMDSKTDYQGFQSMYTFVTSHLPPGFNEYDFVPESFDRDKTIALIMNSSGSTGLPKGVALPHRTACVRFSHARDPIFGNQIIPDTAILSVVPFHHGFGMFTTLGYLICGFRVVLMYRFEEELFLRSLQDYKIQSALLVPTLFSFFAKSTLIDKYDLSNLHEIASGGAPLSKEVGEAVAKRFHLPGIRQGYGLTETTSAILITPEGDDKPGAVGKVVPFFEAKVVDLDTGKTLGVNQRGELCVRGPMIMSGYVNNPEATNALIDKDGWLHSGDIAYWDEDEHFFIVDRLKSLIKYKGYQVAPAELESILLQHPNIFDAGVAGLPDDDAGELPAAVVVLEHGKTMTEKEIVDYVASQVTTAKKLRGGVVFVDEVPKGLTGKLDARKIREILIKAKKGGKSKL

Chain of Focal adhesion kinase 1 (Homo sapiens) (Q05397 whole entry, looked up): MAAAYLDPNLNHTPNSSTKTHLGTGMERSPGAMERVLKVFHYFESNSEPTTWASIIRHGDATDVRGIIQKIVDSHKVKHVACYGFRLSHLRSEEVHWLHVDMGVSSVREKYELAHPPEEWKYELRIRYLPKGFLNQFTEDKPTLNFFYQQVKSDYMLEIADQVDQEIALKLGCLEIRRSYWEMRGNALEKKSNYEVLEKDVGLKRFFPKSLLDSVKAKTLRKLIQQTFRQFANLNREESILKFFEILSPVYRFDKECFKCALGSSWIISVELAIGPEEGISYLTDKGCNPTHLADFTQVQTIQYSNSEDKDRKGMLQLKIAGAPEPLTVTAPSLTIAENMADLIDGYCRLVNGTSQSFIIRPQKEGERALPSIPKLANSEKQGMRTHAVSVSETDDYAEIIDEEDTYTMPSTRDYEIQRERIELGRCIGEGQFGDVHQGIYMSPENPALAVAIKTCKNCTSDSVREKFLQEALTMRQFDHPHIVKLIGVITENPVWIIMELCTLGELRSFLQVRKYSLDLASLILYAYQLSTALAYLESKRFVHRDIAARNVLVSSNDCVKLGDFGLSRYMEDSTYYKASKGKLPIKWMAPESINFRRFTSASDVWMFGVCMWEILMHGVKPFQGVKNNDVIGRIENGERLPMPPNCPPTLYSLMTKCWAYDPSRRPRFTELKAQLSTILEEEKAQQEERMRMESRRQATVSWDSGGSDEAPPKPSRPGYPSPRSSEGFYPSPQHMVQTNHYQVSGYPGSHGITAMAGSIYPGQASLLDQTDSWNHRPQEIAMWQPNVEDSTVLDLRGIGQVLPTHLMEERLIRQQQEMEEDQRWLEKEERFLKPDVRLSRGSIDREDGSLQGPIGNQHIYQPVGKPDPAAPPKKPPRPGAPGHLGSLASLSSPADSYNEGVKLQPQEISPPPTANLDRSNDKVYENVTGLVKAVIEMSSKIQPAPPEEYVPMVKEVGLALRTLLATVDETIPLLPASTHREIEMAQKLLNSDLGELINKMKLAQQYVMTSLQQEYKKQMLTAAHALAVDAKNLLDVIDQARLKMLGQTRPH
Chain of Fibroblast growth factor 2 (Homo sapiens) (P09038 whole entry, looked up): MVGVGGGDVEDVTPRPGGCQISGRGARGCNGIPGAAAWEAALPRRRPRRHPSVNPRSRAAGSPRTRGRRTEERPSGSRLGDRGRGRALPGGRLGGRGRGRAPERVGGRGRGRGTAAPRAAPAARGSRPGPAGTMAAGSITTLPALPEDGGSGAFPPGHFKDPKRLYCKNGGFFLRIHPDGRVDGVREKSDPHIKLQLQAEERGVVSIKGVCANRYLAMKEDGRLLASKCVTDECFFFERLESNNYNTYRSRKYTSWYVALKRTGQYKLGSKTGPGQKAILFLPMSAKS
Chain of Albumin (Bos taurus) (P02769 whole entry, looked up): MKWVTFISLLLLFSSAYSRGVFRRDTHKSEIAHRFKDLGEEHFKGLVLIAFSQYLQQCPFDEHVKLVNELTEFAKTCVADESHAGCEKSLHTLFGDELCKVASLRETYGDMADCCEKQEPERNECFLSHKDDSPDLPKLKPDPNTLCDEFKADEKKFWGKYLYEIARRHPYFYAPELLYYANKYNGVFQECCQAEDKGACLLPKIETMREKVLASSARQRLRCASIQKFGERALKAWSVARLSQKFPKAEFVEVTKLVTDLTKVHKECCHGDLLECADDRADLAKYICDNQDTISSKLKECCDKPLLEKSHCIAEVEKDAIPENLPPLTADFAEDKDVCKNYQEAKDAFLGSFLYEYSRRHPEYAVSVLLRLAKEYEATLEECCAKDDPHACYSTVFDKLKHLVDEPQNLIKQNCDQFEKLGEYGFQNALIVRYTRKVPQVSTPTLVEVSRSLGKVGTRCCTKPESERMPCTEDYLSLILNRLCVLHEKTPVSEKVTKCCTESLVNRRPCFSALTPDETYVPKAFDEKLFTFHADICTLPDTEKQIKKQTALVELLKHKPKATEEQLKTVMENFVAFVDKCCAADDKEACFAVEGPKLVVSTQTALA
Chain of Concanavalin-A (Canavalia ensiformis) (P02866 whole entry, looked up): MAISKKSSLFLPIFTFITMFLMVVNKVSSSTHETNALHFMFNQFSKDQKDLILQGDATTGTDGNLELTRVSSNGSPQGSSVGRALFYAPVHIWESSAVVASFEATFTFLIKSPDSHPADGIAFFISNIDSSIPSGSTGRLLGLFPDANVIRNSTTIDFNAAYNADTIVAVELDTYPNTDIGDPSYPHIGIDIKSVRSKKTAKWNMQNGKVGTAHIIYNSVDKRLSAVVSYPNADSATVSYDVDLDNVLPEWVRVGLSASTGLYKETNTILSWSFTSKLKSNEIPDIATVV

`CCOC(=O)C1=C[C@@H](c2ccccc2)N(S(=O)(=O)c2ccc(C)cc2)[C@H]1c1ccc(OC)cc1`: the composite z-score in test [1] was 0.72; in [3], 0.815; in [4] it was 0.493; in test [5] it was 0.614; in [6] it was 1.71; in test [7], 0.755. The composite z-score was 1.32 in test [8]; -0.224 in test [9]; 1.1 in test [10]; 0.546 in test [11]; 0.957 in test [12]; 0.501 in test [13]. The composite z-score was 0.935 in test [14]; 0.609 in test [15]; 0.217 in [16]; -0.0395 in test [18]; 1.11 in test [19]. The composite Z-score in test [2] is -0.0164 (inactive). For the same molecule, the results for the z-score in [17] and in test [20] were 1.77 and 1.51 (inactive), respectively.

Consider `C[N+](C)(C)CCCCCCNC(=O)[C@@H]1C[C@@H]2C(=O)N3CCC[C@H]3C(=O)N2[C@@H]1c1ccc(O)cc1`, for which the composite z-score in test [1] was -0.245; in [3], 0.0591; in [4], -0.118; in [5], 0.684; in test [6] it was 1.47; in test [7], 0.326. For the same molecule, the composite z-score is 0.904 in test [8]; 1.41 in test [9]; 0.818 in [10]; 1.36 in [11]; 0.451 in test [12]; 0.0225 in [13]. For the same molecule, the composite z-score is -0.472 in test [14]; 1.4 in [15]; 1.42 in test [16]; 1.3 in [18]; 0.6 in test [19]. Moreover, the composite Z-score in test [2] is 0.05 (inactive). The z-score in test [17] was -1.19; in test [20] it was 0.824 (inactive).

In the case of `COc1cc(C(O)C2C=CC3C(=O)N(C)C(=O)C3N2Nc2ccccc2)cc(OC)c1OC` (stereo not given), the composite z-score in test [1] turned out to be 0.785; in [3], 0.962; in test [4], 0.106; in [5], 0.818; in test [6], 3.2; in [7] it was 0.708. In addition, the composite z-score in test [8] is 1.11; in test [9], -0.0836; in test [10] it was 1.01; in test [11], 2.78; in test [12], 1.23; in test [13] it was 1.05. For the same molecule, the composite z-score is 1 in test [14]; 0.568 in test [15]; -0.397 in [16]; -0.714 in test [18]; 1.14 in test [19]. In test [2], the composite Z-score was -0.014 (inactive). The z-score in [17] is 0.29; in test [20] it was -1.36 (inactive).

Consider `Cc1ccc(C(C)CC(O)C2C=CC3C(=O)N(c4ccccc4)C(=O)C3N2Nc2ccccc2)o1` (stereo not given), for which the composite z-score was 0.804 in test [1]; 0.257 in test [3]; -0.0303 in [4]; 0.382 in [5]; 1.55 in [6]; 0.412 in test [7]. In addition, the composite z-score in test [8] was 1.29; in test [9], -0.19; in [10] it was 1.09; in test [11] it was 0.943; in [12] it was 1.28; in test [13], 0.908. The composite z-score is 0.821 in test [14]; 1.03 in test [15]; -0.0968 in test [16]; -0.0661 in test [18]; 0.982 in test [19]. Further, in [2], the composite Z-score is -0.474 (inactive). Further, the z-score in test [17] was -0.592; in test [20] it was -1.22 (inactive).

As for `CC(=O)NCCCC[C@@H]1NC(=O)[C@@H]2C[C@H](C(=O)NCCCCCN)[C@H](c3cccc(OCCO)c3)N2C1=O`, the composite z-score in [1] turned out to be 0.379; in test [3] it was 0.324; in test [4], 0.0181; in test [5], 0.697; in [6] it was 0.812; in test [7], 0.0312. Besides, the composite z-score in test [8] amounted to 0.803; in test [9], 0.56; in test [10], 1.11; in test [11], 0.586; in test [12], 1.04; in test [13], 0.295. Further, the composite z-score in [14] came out at 0.97; in [15], 1.37; in test [16], 1.6; in test [18] it was 1.03; in [19], 0.79. Further, the composite Z-score in test [2] was 0.36 (inactive). Moreover, the z-score in test [17] was 0.989; in test [20] it was 0.159 (inactive).

Regarding `COc1ccc([Si](C)(C)[C@H]2[C@H](CC(=O)N3Cc4ccccc4C[C@H]3CO)O[C@@]3(C(=O)N(Cc4ccc(N5CCOC5=O)cc4)c4ccccc43)[C@@H]2C)cc1`, the composite z-score in test [1] was -0.153; in test [3] it was -0.0106; in test [4], -0.0249; in test [5] it was 0.444; in test [6] it was 0.591; in [7], 0.246. For the same molecule, the composite z-score is 1.33 in test [8]; 1.32 in test [9]; 1.05 in test [10]; 1.14 in test [11]; 0.923 in test [12]; 0.109 in test [13]. The composite z-score turned out to be 0.339 in test [14]; 1.32 in [15]; 1.39 in test [16]; 1.22 in test [18]; 0.396 in test [19]. In addition, the composite Z-score in test [2] is 0.949 (inactive). Besides, the z-score in test [17] is 0.516; in [20], -0.246 (inactive).

For the molecule `CCCC#C[Si](O[C@H](CC)c1cn([C@H](C)c2ccccc2)nn1)(C(C)C)C(C)C`, the composite z-score in test [1] was 0.468; in [3] it was -0.112; in test [4], -0.0317; in [5], 0.26; in test [6], 0.47; in test [7], -0.0249. The composite z-score came to 0.702 in [8]; 0.169 in [9]; 0.488 in test [10]; 0.439 in test [11]; 0.625 in test [12]; 0.986 in test [13]. Moreover, the composite z-score was determined as 0.856 in test [14]; 0.297 in test [15]; 0.484 in test [16]; 0.23 in test [18]; 0.06 in test [19]. Moreover, the composite Z-score in [2] is 0.381 (inactive). The z-score in test [17] is 1.04; in [20], -1.08 (inactive).
